# The panel holds about 83,000 compounds, 20% with a hit somewhere; the sample as a whole holds those more often.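 Values shown are percent growth following 48 h exposure of cells in 96-well plates to a single concentration of compound; below 10 was considered active.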 A number with no mark means an inactive call. The source made the active and inactive calls.
# Key:
# Test in all cases: NCI-60 one-dose screen, 48 h (100 = growth as untreated, 0 = no growth, -100 = all killed)
# Settings in all cases: 10 µM unless noted
# [1] = test system: SR leukemia
# [2] = test system: RPMI-8226 leukemia
# [3] = test system: OVCAR-8 ovarian
# [4] = test system: OVCAR-5 ovarian
# [5] = test system: OVCAR-4 ovarian
# [6] = test system: SK-OV-3 ovarian
# [7] = test system: IGROV1 ovarian
# [8] = test system: OVCAR-3 ovarian
# [9] = test system: HS 578T breast
# [10] = test system: NCI/ADR-RES ovarian
# [11] = test system: T-47D breast
# [12] = test system: BT-549 breast
# [13] = test system: MDA-MB-435 melanoma
# [14] = test system: SW-620 colon
# [15] = test system: HCT-116 colon
# [16] = test system: HCC-2998 colon
# [17] = test system: KM12 colon
# [18] = test system: MCF7 breast
SMILES,growth [1],growth [2],growth [3],growth [4],growth [5],growth [6],growth [7],growth [8],growth [9],growth [10],growth [11],growth [12],growth [13],growth [14],growth [15],growth [16],growth [17],growth [18]
COc1cccc(/C=N\Nc2ccc([N+](=O)[O-])cn2)c1O,48.3%,62.6%,10.6%,104%,29.5%,68.7%,36.2%,8.54% (active),63.9%,18.6%,30.1%,71.8%,54.3%,38%,8.72% (active),82.2%,78.4%,–
CC(C)(C)[Si](C)(C)OC1[C@@H](CNC(N)=O)O[C@@H](n2cnc3c(NC(=O)Nc4ccccc4)ncnc32)[C@H]1O[Si](C)(C)C(C)(C)C (stereo not given in full),6.81% (active),47.6%,59.9%,82.5%,50.3%,93.6%,56.1%,61.1%,58.7%,58.5%,64.6%,80.1%,53%,62%,0.343% (active),19%,48.9%,–
CC[C@]1(O)C[C@H]2CN(CCc3c([nH]c4ccccc34)C(C(=O)OC)(c3cc4c(cc3OC)N(C)[C@H]3[C@@](O)(C(=O)OC)[C@H](OC(C)=O)[C@]5(CC)[C@@H]6C[C@@H]6CN6CC[C@]43[C@@H]65)C2)C1 (stereo not given in full),-20.5% (active),42.1%,19.4%,6.6% (active),29.1%,-11.9% (active),9.14% (active),5.03% (active),43.9%,-3.99% (active),65.6%,-47.2% (active),-12.8% (active),31.6%,-22.4% (active),2.47% (active),12%,–
C#C[C@]1(O)CC[C@H]2[C@@H]3CC=C4c5sc(-c6cccc(Br)c6)nc5CC[C@]4(C)[C@H]3CC[C@@]21C,45.6%,2.09% (active),98.7%,75.5%,100%,95.9%,102%,101%,69.5%,91.1%,80.6%,87.3%,91.7%,87.9%,83.6%,85.1%,63.8%,–
CC(=O)OC[C@H]1O[C@@H](n2c(=O)cc(N)[nH]c2=O)C(OC(C)=O)[C@@H]1OC(C)=O (stereo not given in full),106%,103%,99.4%,99.8%,110%,106%,103%,114%,95.7%,103%,96%,–,101%,107%,103%,–,111%,94.9%
COc1cc2c(=O)n(CCCN(C)C)c3c4cc[nH]c4ncc3c2cc1OC,15.7%,22.2%,27.8%,71%,34.7%,42.8%,45.2%,49.1%,65%,89.4%,63.9%,72.5%,–,24.9%,16.8%,55.7%,19.2%,15.5%
CN(C)c1ccc(C2(Cl)c3ccccc3N(C)c3ccccc32)cc1,25.4%,21.1%,7.94% (active),91.7%,59.5%,77.6%,46.5%,35.8%,71.7%,94.6%,33.5%,–,46.7%,21.6%,5.46% (active),77.4%,36.7%,50.4%
COc1cnc2c(c1)C(=O)c1c-2n(CCCN2CCN(C)CC2)c(=O)c2cc(Cl)ccc12,-9.29% (active),43.5%,31%,77.9%,43.9%,52.3%,58.9%,68.3%,54.8%,44.8%,8.74% (active),56.5%,–,1.45% (active),–,66.8%,45.5%,20.8%
Clc1ccccc1CNc1c2ccccc2nc2ccccc12,0.495% (active),-26.9% (active),23.8%,32.6%,13.1%,54.9%,17.8%,53.6%,50%,23.8%,30.4%,38.1%,–,9.61% (active),8.1% (active),-17.2% (active),22%,-0.21% (active)
CC(C)CCSc1nc(-c2ccc(F)cc2)c(C#N)c(N2CCCCC2)n1,87.6%,91.2%,89.3%,102%,93.6%,105%,106%,105%,99.1%,99.2%,79%,91.4%,–,95.6%,88%,102%,94.5%,93.6%
COc1cnc2c(c1)C(=O)c1c-2n(CCCN2CCNCC2)c(=O)c2cc(Cl)ccc12,-48.7% (active),-64.9% (active),-58.9% (active),-96.1% (active),53.4%,14.5%,51.4%,-90.5% (active),66.3%,48.1%,58.8%,–,0.312% (active),-84.5% (active),-100% (active),54.4%,11.8%,-74.9% (active)
CNC(=O)c1c(NC(=O)c2ccc(C(C)C)cc2)sc2c1CCC(=O)C2,2.8% (active),-26.2% (active),11%,-45.9% (active),-74.3% (active),-3.87% (active),-52.7% (active),-10.8% (active),19.1%,-7.01% (active),-36.6% (active),-11.2% (active),9.66% (active),–,–,-55.3% (active),-17.9% (active),0.569% (active)
COc1ccccc1/C=C/C(=O)CCC(=O)O,89.1%,98.8%,105%,104%,104%,98.5%,110%,107%,96%,107%,93.1%,113%,–,107%,101%,114%,114%,102%
COc1ccc2nc3ccccc3c(NCc3ccc(C)cc3)c2c1,-12.7% (active),-46.2% (active),28.7%,34%,18.5%,52.7%,17.2%,46.9%,42.7%,23.8%,30.6%,51.6%,42.2%,–,–,–,37.3%,3.43% (active)
CCCCCCCCCCCCCCCCCC(=O)[O][Sn]([CH2]CCC)([CH2]CCC)[CH2]CCC,15.8%,-30.8% (active),-57% (active),-71.1% (active),-98% (active),-96.2% (active),-88.7% (active),-100% (active),-8.64% (active),-86.6% (active),-78.9% (active),–,-87.2% (active),-83.6% (active),-96.2% (active),-99.1% (active),-96.2% (active),-93.1% (active)
CCN(CC)c1ccc(/C=N/NC(=O)c2ccc(S(C)(=O)=O)cc2)c(O)c1,9.02% (active),21%,16.8%,32.5%,34.7%,39%,21.2%,33.4%,68%,17.8%,30%,–,37.2%,33.1%,18.4%,39.6%,25.9%,8.79% (active)
CS(=O)(=O)c1ccc(C(=O)N/N=C/c2ccc3c(c2)OCO3)cc1,110%,102%,93.8%,116%,109%,107%,113%,99.4%,100%,110%,97.3%,–,102%,105%,98.1%,–,95.9%,95%
CCN(CC)C(=O)O/N=C(/C)c1ccccc1,104%,105%,93.3%,103%,80.7%,111%,126%,109%,123%,103%,110%,–,104%,106%,104%,104%,102%,97.1%
